# From PubChem BioAssay (NCI)
# Compounds without any hit were thinned out: in the full panel of roughly 83,000, 20% have a hit.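 Note: values are percent growth. 100 is the growth of untreated cells, values between 100 and 0 indicate rising inhibition; between -100 and 0 indicates cell death.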 Values without a mark were called inactive. Active and inactive are the calls of the source. Rule for the calls: active = growth percent below 10; inactive = the rest.
# Tests used:
# Test in all cases: NCI-60 one-dose screen, 48 h (100 = growth as untreated, 0 = no growth, -100 = all killed)
# Conditions in all cases: 10 µM unless noted
# NCI-H23 lung = test system: NCI-H23 lung
# NCI-H226 lung = test system: NCI-H226 lung
# NCI-H322M lung = test system: NCI-H322M lung
# HOP-62 NSCLC = test system: HOP-62 NSCLC
# NCI-H460 lung = test system: NCI-H460 lung
# HOP-92 NSCLC = test system: HOP-92 NSCLC
# NCI-H522 lung = test system: NCI-H522 lung
# A549/ATCC NSCLC = test system: A549/ATCC NSCLC
# 786-0 renal = test system: 786-0 renal
# COLO 205 colon = test system: COLO 205 colon
SMILES,growth (NCI-H23 lung),growth (NCI-H226 lung),growth (NCI-H322M lung),growth (HOP-62 NSCLC),growth (NCI-H460 lung),growth (HOP-92 NSCLC),growth (NCI-H522 lung),growth (A549/ATCC NSCLC),growth (786-0 renal),growth (COLO 205 colon)
O=S(=O)(Nc1ccc(Cl)c(C(F)(F)F)c1)c1ccc(-c2cnc(C3CC3)o2)cc1,20.4%,46.7%,44.4%,12.2%,7.09% (active),-18.5% (active),-1.8% (active),8.92% (active),25.9%,2.71% (active)
CCCNc1nc2ccccc2c2c1S(=O)(=O)c1ccc(Cl)cc1C2=O,24.7%,34.7%,32.7%,9.66% (active),5.29% (active),-27.2% (active),-81.3% (active),19.6%,13.9%,-9.19% (active)
COc1ccc(OC)c(-c2nc(SCC(=O)c3ccc(C#N)cc3)[nH]c(=O)c2C#N)c1,98.1%,101%,105%,99.7%,112%,99%,90.4%,103%,101%,86.9%
CS(=O)(=O)Nc1cc(-c2ccc3ncnc(Nc4ccc5c(cnn5Cc5cccc(F)c5)c4)c3c2)cnc1Cl,10.4%,20.8%,-5.63% (active),9.82% (active),22.8%,-20.1% (active),-11% (active),23.6%,13.3%,-20.2% (active)
Oc1ccc(Cl)cc1/C=N\NC(=S)N/N=C/c1cc(Cl)ccc1O,50%,32.5%,34.4%,51.2%,14.7%,40.1%,-7.22% (active),37.4%,21.4%,41.5%
c1cnc2c(-c3nc4ccc5[nH]ncc5c4c4c3CCCC4)c[nH]c2c1,22.4%,42.6%,21.3%,15%,7.48% (active),40.6%,-23.3% (active),16.6%,32.5%,26.7%
COc1ccc(C(=O)c2cc3c(N)c(C(=O)Nc4ccc(C)cc4)sc3nc2C)cc1,43.3%,57.2%,48.9%,36.3%,4.1% (active),70.8%,13.3%,22.3%,42.9%,18.7%
CCn1cc(C(=O)NNC(=S)Nc2ccc(C)cc2)c(=O)c2ccc(C)nc21,102%,90.1%,80.4%,108%,101%,95.1%,97.3%,91.6%,102%,116%
Cc1cc(S(=O)(=O)/N=C(\N)n2nc(C)c(C)c2C)c(SCc2ccccc2)cc1Cl,54.6%,78.6%,86.2%,91.7%,81.2%,50.3%,17.2%,52.9%,77.2%,114%
O=C(Nn1c2c(sc1=NC1CC1)C(=O)c1ccccc1C2=O)c1cc2ccc1CCc1ccc(cc1)CC2,9.63% (active),64.9%,96%,54.1%,53.9%,95.5%,37.3%,67.7%,68.6%,96.3%
CC1CCN(S(=O)(=O)c2ccc(S(=O)(=O)N3CCCC(c4nc5c(nnn5Cc5cccc(Cl)c5)c(=O)[nH]4)C3)cc2)CC1 (stereo not given),65.4%,75.2%,61.3%,57.2%,23.9%,56%,33.7%,64.8%,64.4%,91.3%
COc1cccc(/C=C2\COc3ccc(O)c(O)c3C2=O)c1,47%,79.1%,36.4%,4.02% (active),28.7%,-12% (active),-67% (active),47.6%,-38.1% (active),43.3%
CCCC/C=C/[C@@H]1C[C@H]1CCO,102%,91.5%,92.1%,90.5%,105%,96.5%,78.3%,96.7%,99.5%,100%
COc1cc2c(cc1OCCCN1CCN(CCCOc3cc4c(cc3OC)C(=O)N3CC(F)(F)C[C@H]3C=N4)CC1)N=C[C@@H]1CC(F)(F)CN1C2=O,54%,95.5%,97.9%,97.4%,27%,10.8%,-14.3% (active),94.4%,86.2%,43.1%
NS(=O)(=O)c1ccc(N=Nc2c(O)n(Cc3ccccc3)c3ccc(Cl)cc23)cc1,91.2%,34.1%,84%,64.3%,64.9%,97.8%,69.1%,82.9%,48%,94.3%
Cc1[nH]c(=O)[nH]c(=O)c1Br,97.9%,108%,120%,104%,105%,102%,111%,98.2%,107%,112%
O=C(Cn1cc(CSc2nc3ccccc3o2)nn1)Nc1ccc(F)cc1F,96%,86.2%,104%,114%,117%,114%,111%,113%,119%,127%
Cn1ccnc1C(=O)/C=C/c1ccc(C(=O)Nc2ccccc2O)cc1,30.6%,63.4%,45.3%,12.7%,8.78% (active),81.4%,60.4%,31.2%,9.95% (active),56.5%
COc1cc(-c2nc3sccn3c2-c2ccnc(NCCNS(=O)(=O)c3ccccc3)n2)ccc1F,67.6%,41.2%,67.7%,73.2%,60.4%,47.8%,36.2%,45.5%,61.4%,40.4%
COCCn1cc(-c2nc(-c3cc4cccnc4[nH]3)cs2)c2cc(OC)ccc21,8.67% (active),28.8%,21.2%,13.4%,7.21% (active),4.04% (active),41.6%,24.8%,28.5%,49.4%
C=CC(=O)N1CCN(c2cccc(Oc3nccc(Nc4nnc(-c5ccc(Br)cc5)s4)n3)c2)CC1,79%,88.8%,92.3%,62.2%,25.6%,88.3%,-2.86% (active),47.3%,73.5%,63.4%
Cc1nc2sc(C(=O)Nc3cccc4ccccc34)c(N)c2cc1C(O)c1ccccc1 (stereo not given),7.51% (active),46.1%,51.4%,20.4%,0.274% (active),34%,-25.3% (active),9.88% (active),16.1%,-58.2% (active)
COc1ccc2[nH]c(C(=O)N3CCN(C(=O)OCc4ccc5c(Cl)cc(Cl)c(O)c5n4)CC3)cc2c1,-85.8% (active),-4.54% (active),29.1%,-61.5% (active),-58.9% (active),-65.4% (active),-70.8% (active),-68% (active),-91.7% (active),-81.6% (active)
O=C(Nc1cccc2ccccc12)NC1CC1,105%,99.9%,111%,89.8%,106%,99%,136%,103%,101%,107%
Oc1c(Br)cc(Br)c2ccc(Cn3cc(-c4ccc(C(F)(F)F)cc4)nn3)nc12,84.7%,85%,103%,98.9%,103%,21.5%,-43.5% (active),103%,96.9%,59.7%
CCCCCN1C(=O)/C(=c2\sc3n(c2=O)C2C(NN=3)N(CC)C(=O)N2CC)c2ccccc21 (stereo not given),12.1%,9.26% (active),21.2%,9.45% (active),-74.6% (active),3.79% (active),-28% (active),-85% (active),-61.6% (active),0.959% (active)
